High-throughput results as filed in PubChem.
PNC inhibitor – High Content Assay for Compounds that inhibit the Assembly of the Perinucleolar Compartment; PC3M PTB-GFP, PNC prevalence imaging, 16 h; hits give low values; activity change (PNC), negative = inhibition, % at 10 µM; actives 3.1% (n = 140,000); AID 2417, 2010;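 active = readout at or below -70, meaning at least 70% loss of cells showing the perinucleolar compartment, a nuclear body marking cancer cells; inconclusive = readout between -30 and a set limit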;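 note: plate controls were DMSO wells for no effect and camptothecin positive control wells for full effect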
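Compounds are pinned in duplicate onto adhered PC3M cells stably expressing GFP-tagged PTB and incubated 16 h at 37 C. Cells are then fixed, nuclei stained with Hoechst, and PNC-positive cells counted.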
IMPase Li cell – qHTS Assay for Identifying the Cell-Membrane Permeable IMPase Inhibitors: Potentiation with Lithium; CHO-M1 cells, IP1 TR-FRET (IP-One), carbachol + lithium; actives 0.35% (n = 210,000); Potency, µM (series often up to 59.4 µM), inactives show top-dose activity, negative = IMPase inhibition, usual class: inhibitors; active = well fitted curve in the direction sought with a large enough effect; inconclusive = small, poorly fitted or top-dose-only effect, or another doubt; inactive = no such curve, though single readings can be large; an effect the other way counts as inactive or inconclusive;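 note: IP1 builds up when IMPase is blocked and the TR-FRET signal falls; potency is the fitted concentration of half-maximal effect; plate controls were basal vehicle for no effect and high inhibitor control for full effect; nearly all actives have a fitted effect of over 50% in size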
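IP1 accumulation measured by competitive TR-FRET in lysed CHO-M1 cells after 30 min compound exposure at 37C, with a small lithium addition to potentiate weak responses. Hill-equation AC50 from ratio and donor-channel data.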
ALOX12 inhib – qHTS Assay for Inhibitors of 12-hLO (12-human lipoxygenase); purified 12-hLO, xylenol orange hydroperoxide absorbance; Potency, µM (series often up to 57.1 µM), without a hit: at the highest dose activity change, negative = inhibition, usual class: inhibitors; actives 0.12% (n = 150,000); active = well fitted curve in the direction sought with a large enough effect; inconclusive = small, poorly fitted or top-dose-only effect, or another doubt; inactive = no such curve, though single readings can be large; an effect the other way counts as inactive or inconclusive; note: potency is the fitted concentration of half-maximal effect; nearly all actives have a fitted effect of over 55% in size
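150 nM 12hLO, 25 mM Hepes pH 7.0 + 0.01% Triton X-100; cpd preinc 15 min RT; 40 uM arachidonic acid, 30 min RT; Fe-XO 30 min; A573/A405 ratio as read-out.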
ALDH1A1 inh – qHTS Assay for Inhibitors of Aldehyde Dehydrogenase 1 (ALDH1A1); Potency, µM (top dose mostly 75.3 µM), for inactives: at the highest dose activity, negative = inhibition, hits mostly inhibitors; AID 1030, 2008; actives 7.3% (n = 220,000); Aldehyde dehydrogenase 1A1 (Homo sapiens), P00352; Purified ALDH1A1, NADH fluorescence, propionaldehyde substrate;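 note: potency is the fitted concentration of half-maximal effect; plate controls were no enzyme wells and a reference inhibitor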
Target sequence (P00352 whole entry, looked up): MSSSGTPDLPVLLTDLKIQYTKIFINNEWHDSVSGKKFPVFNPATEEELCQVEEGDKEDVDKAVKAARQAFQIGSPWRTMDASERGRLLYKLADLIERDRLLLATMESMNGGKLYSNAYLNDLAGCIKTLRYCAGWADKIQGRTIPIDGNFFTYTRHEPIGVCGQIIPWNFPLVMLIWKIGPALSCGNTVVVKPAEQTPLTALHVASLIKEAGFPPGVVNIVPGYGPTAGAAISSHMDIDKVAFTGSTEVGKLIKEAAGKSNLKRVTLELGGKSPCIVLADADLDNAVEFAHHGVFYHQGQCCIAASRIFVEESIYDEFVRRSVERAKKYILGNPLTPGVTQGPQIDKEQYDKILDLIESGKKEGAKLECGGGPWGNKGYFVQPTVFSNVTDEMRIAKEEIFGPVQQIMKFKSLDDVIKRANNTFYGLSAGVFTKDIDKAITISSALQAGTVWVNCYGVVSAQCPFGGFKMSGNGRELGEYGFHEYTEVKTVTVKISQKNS
IMPase inh – qHTS Assay for Identifying the Cell-Membrane Permeable IMPase Inhibitors; Inositol monophosphatase 1 (Rattus norvegicus), P97697; CHO-M1 cells, IP1 accumulation, HTRF TR-FRET ratio; inhibition (IP1 accumulation), % at 46.1 µM; 120,000 tested, under 10 active; AID 901, 2007; active = well fitted curve in the direction sought with a large enough effect in the signal ratio, not every such curve was filed as active; inconclusive = small, poorly fitted or top-dose-only effect, or a change in a side signal; inactive = no such curve, though single readings can be large or run the other way; the % refers to the signal ratio;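 note: cells stimulated with carbachol in lithium chloride buffer; plate controls were DMSO basal wells for no effect and reference inhibitor wells for full effect; higher means more IMPase inhibition seen as more IP1 and lower FRET ratio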
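The IP-One HTRF competitive assay in carbachol-stimulated CHO-M1 cells quantifies cellular IP1. Compounds spanned up to 46 uM final, and activity is expressed as AC50 from concentration-response fits of the ratio and donor data.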
HPGD block – qHTS Assay for Inhibitors of HPGD (15-Hydroxyprostaglandin Dehydrogenase). purified HPGD, NADH fluorescence kinetic, PGE2 substrate. Potency, µM, for inactives: top-dose activity change, negative = inhibition, most hits filed as inhibitors. actives 4.3% (n = 150,000). 15-hydroxyprostaglandin dehydrogenase [NAD(+)] (Homo sapiens), P15428; note: potency is the fitted concentration of half-maximal effect
Target sequence (P15428 whole entry, looked up): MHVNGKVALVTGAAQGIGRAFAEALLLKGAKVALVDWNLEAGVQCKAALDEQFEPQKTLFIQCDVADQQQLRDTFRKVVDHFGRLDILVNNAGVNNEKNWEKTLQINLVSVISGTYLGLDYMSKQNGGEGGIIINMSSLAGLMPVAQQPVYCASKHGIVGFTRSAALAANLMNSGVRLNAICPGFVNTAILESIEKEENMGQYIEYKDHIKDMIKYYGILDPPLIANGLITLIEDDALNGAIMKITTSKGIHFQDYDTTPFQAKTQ
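NADH formation kinetics: reaction with 30 uM PGE2 and 1 mM NAD+ (final), 20 nM enzyme, Tris-HCl pH 8 with Tween 20, after 15 min compound preincubation at room temperature. Fluorescence change, last versus first of five reads.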
* hit, by the source's call; ? = inconclusive; nt = no result shown; [ ] = dose if it differs, or a comment. An excerpt weighted towards active compounds, which were near 11% of everything screened. Unless noted, calls come from the whole dose curve; as a rule, active = well fitted inhibition curve with a large enough effect (not every such curve was filed as active); inconclusive = small, poorly fitted or top-dose-only effect, or another doubt; inactive = no such curve, though single readings can be large or run the other way. Unless noted, % is set by controls: 0 for no effect and ±100 for the full control effect.

SMILES | PNC inhibitor | IMPase Li cell | ALOX12 inhib | ALDH1A1 inh | IMPase inh | HPGD block
O=C(NCc1ccco1)c1cc(-c2cccs2)nc2ccccc12 | 31.4 | -2.4% | -7.4% | ? | -19.7 | ?
Cc1cc2nc(SCC(=O)Nc3nonc3C)c3c(c2cc1C)CCCC3 | 48.0 | 6.31µM* | -4.5% | 12.8% | -18.7 | -19.4%
CCC(OC(=O)c1nsc(Cl)c1Cl)C(=O)NC(C)(C)CC (stereo not drawn) | nt | -0.3% | nt | -0.8% | nt | nt
CCOC(=O)/C=C1\NC(C)(C)Cc2cc(OC)c(O)cc21 | ? | 5.6%[38.3 µM] | -2.2% | 11.2µM* | 4.1 | 35.5µM*
COc1cc(C)ccc1OCCCCN1CC(C)OC(C)C1 (stereo not drawn) | 34.9 | 26.3%[38.3 µM] | -0.4% | -5.1% | 1.4 | 0.1%
CCOC(=O)C1CCCN(C2CC(=O)N(c3ccc(NC(C)=O)cc3)C2=O)C1 (stereo not drawn) | nt | -0.5% | nt | 31.6µM* | nt | nt
CN(C)c1ccc2c(c1)OC(N)=C(C#N)C2c1cccc(F)c1 (stereo not drawn) | -85.0* | 4.6%[38.3 µM] | -7.5% | -15.1% | 18.4 | -21.8%
Cc1ccc(-n2nnnc2-c2ccccc2)cc1 | nt | -2.0% | nt | -1.4% | nt | nt
COc1ccc(C)cc1Nc1cc(C)nc2nc(C)nn12 | 12.5 | 29.5%[38.3 µM] | -2.3% | 6.8% | 1.1 | 1.41µM*
CCCCC[C@H](O)/C=C/C=C\C/C=C\CCCCC(=O)O | nt | -3.0% | 3.1% | 0.2% | nt | 1.5%
CCC/C=C(\CCC)C(NC(=O)c1cccs1)c1ccc(C(=O)OC)cc1 (stereo not drawn) | nt | 24.2% | 4.8% | -4.0% | nt | -25.3%
O=c1[nH]c(=S)[nH]c2c1CN(CCCN1CCOCC1)CN2 | nt | 0.7% | -1.8%[11.4 µM] | 8.9%[13.5 µM] | nt | -3.6%
COc1cccc([C@@H]2Oc3ccc(OC)cc3C[C@H]2OC(=O)N[C@H]2CCCc3ccccc32)c1 | nt | 21.6% | nt | ? | nt | -7.4%
CN1CCN(c2ccc(C(=O)c3ccc(F)cc3)cc2)CC1 | -4.4 | -4.3%[38.3 µM] | 3.2% | -13.9% | -2.9 | -10.0%
Cn1cccc1C(=O)N1CCC2(CC1)CN(Cc1cc(C(F)(F)F)cc(C(F)(F)F)c1)C2 | nt | 13.8% | -7.6% | 2.0% | nt | -2.1%
O=C(NCC1CCN(S(=O)(=O)c2ccccc2)CC1)Nc1ccccc1 | nt | nt | nt | 28.2µM* | nt | nt
Cc1cc(C(=O)N/N=C/c2ccc(C)o2)c2ccccc2n1 | -94.3* | -1.3% | 3.0% | 4.4% | nt | ?
CCOc1ccccc1N1C(=O)CC(Sc2n[nH]c(-c3ccccc3)n2)C1=O (stereo not drawn) | nt | 9.8% | nt | 11.2µM* | nt | nt
CCCn1c(N)c(C(c2ccc(OC)cc2)N2CCN(c3ccccc3)CC2)c(=O)[nH]c1=O (stereo not drawn) | 22.2 | 34.4%[38.3 µM] | -13.7% | 2.51µM* | 8.1 | -19.1%
COc1ccc(Br)c(C(=O)NCCC(C)C)c1 | -14.4 | -2.2% | 0.5% | 6.0% | nt | 12.6µM*
[O-]/C(=C(\C(=S)Nc1cccc2ccccc12)[n+]1cccc(CO)c1)c1ccc(Cl)s1 | nt | -6.3% | nt | 12.6µM* | nt | nt
O=C(O)c1cccc(SSc2cccc(C(=O)O)c2)c1 | nt | 4.9% | -6.3%[11.4 µM] | -10.5%[13.5 µM] | nt | 4.47µM*
COC(=O)C1=C(C)Nc2nnnn2C1c1cccnc1 (stereo not drawn) | 95.0 | -5.8% | 4.6% | -6.9% | -2.2 | 35.5µM*
Cc1ccc(S(=O)(=O)NC(=O)O[C@@H]2C(=O)c3cc(Br)ccc3O[C@H]2c2ccc3c(c2)OCO3)cc1 | nt | -2.8% | nt | -3.8% | nt | -12.7%
CCN1CCCC1Cn1c(-c2ccccc2)nc2c(NCCOC)nc(C)nc21 (stereo not drawn) | nt | 3.4% | -2.1% | ? | nt | ?
SMILES | PNC inhibitor | IMPase Li cell | ALOX12 inhib | ALDH1A1 inh | IMPase inh | HPGD block
COc1ccccc1Nc1nc(Cl)c(C=O)s1 | nt | -11.0% | nt | 17.8µM* | nt | nt
COC(=O)c1ccc(NC(CC(C)C)C(=O)OC)c([N+](=O)[O-])c1 (stereo not drawn) | -119.3* | 5.2% | -5.5% | -3.3% | 7.3 | -6.0%
N#C/C(=C/c1ccc(N2CCCCCC2)o1)c1cccc(F)c1 | ? | 107.8%[38.3 µM] | ? | 2µM* | 16.8 | 25.1µM*
Cc1cc(C)nc(NS(=O)(=O)c2ccc(Br)s2)c1 | ? | 3.5%[38.3 µM] | -4.9% | 25.1µM* | 10.7 | ?
CC(C)COc1cccc(C(=O)Nc2ccc(-c3nc4ncccc4o3)cc2)c1 | nt | nt | nt | nt | 2.1 | nt
CC1(C(=O)CSc2nc3ccccc3[nH]2)CCC(=O)O1 (stereo not drawn) | -100.0* | -3.8% | 4.4% | -0.5% | -2.0 | -9.8%
CCOC(=O)CCCNC(=O)N1CCc2nc(-c3ccc(OC)cc3C)c3c(c2C1)CO[C@@H](c1ccccc1)C3 | nt | -5.7% | -0.2%[11.4 µM] | ? | nt | -3.7%
O=C(CCC(=O)N(CC(=O)NC1CCCC1)Cc1ccc2c(c1)OCO2)Nc1nccs1 | nt | 12.1% | nt | -7.1% | nt | nt
COC(=O)N1C(C)=Cc2ccccc2C1CC(C)=O (stereo not drawn) | nt | 17.4% | 0.3%[11.4 µM] | -0.1% | nt | -2.3%
COC(=O)C1CCN(c2nc3ccccc3nc2C(C#N)C(=O)OCC(C)C)CC1 (stereo not drawn) | -83.3* | 44.8%[38.3 µM] | -2.3% | ? | 3.0 | -5.5%
COC(=O)c1ccc(SCC(=O)NC2CCCCC2)c([N+](=O)[O-])c1 | 3.0 | 11.2µM* | -2.2% | ? | ? | -16.4%
CCN1CCN(C(c2cc3cccc(C)c3[nH]c2=O)c2nnnn2Cc2ccccc2)CC1 (stereo not drawn) | 35.3 | 4.2%[38.3 µM] | 2.1% | ? | 7.2 | -11.5%
Cc1cccc(NC(=O)Cn2cccc2)c1 | 18.6 | -6.2%[38.3 µM] | 1.6% | 0.6% | -4.9 | -5.0%
